Read-out in test [1]: Tissue Factor, F3 (gene 2152)
The test is described as follows: BSK_CASM3C_TissueFactor: BioMAP Diversity Plus: CASM3C Assay for Tissue Factor Biomarker Activity (AID 2283052).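 Note: cell surface tissue factor protein level read by ELISA.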 As to conditions: primary human coronary artery smooth muscle cells; actives raise or lower the signal.

Read-out in test [2]: Interferon-gamma inducible Protein 10 (IP10), CXCL10 (gene 3627)
Description: BSK_hDFCGF_IP10: BioMAP Diversity Plus: hDFCGF Assay for Interferon-gamma inducible Protein 10 (IP10) Biomarker Activity (AID 2283053). The following applies: primary human foreskin fibroblasts; actives raise or lower the signal. The method in brief:
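Human foreskin fibroblast primary cells (hDFCGF system) were dosed with chemical and assayed at 24 h; IP-10 measured by ELISA. Activity fitted bidirectionally relative to DMSO negative control as baseline.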

Read-out in test [3]: Urokinase-type plasminogen activator receptor (uPAR), PLAUR (gene 5329)
The test is described as follows: BSK_CASM3C_uPAR: BioMAP Diversity Plus: CASM3C Assay for Urokinase-type plasminogen activator receptor (uPAR) Biomarker Activity (AID 2283054).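 Note: cell-surface uPAR protein level quantified by ELISA.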 The following applies: primary human coronary artery smooth muscle cells; actives raise or lower the signal.

Read-out in test [4]: Vascular cell adhesion molecule 1 (VCAM1), VCAM1 (gene 7412)
Description: BSK_CASM3C_VCAM1: BioMAP Diversity Plus: CASM3C Assay for Vascular cell adhesion molecule 1 (VCAM1) Biomarker Activity (AID 2283055).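 Note: VCAM-1 protein level quantified by ELISA on the cells.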 As to conditions: primary human coronary artery smooth muscle cells; actives raise or lower the signal.

Read-out in test [5]: Collagen III, COL3A1 (gene 1281)
The test is described as follows: BSK_hDFCGF_CollagenIII: BioMAP Diversity Plus: hDFCGF Assay for Collagen III Biomarker Activity (AID 2283056). As to conditions: primary human foreskin fibroblasts; actives raise or lower the signal. The method in brief: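 ELISA read-out of collagen III from human skin fibroblast cultures sampled 24 h post-dosing. Values were derived by bidirectional fitting relative to the DMSO vehicle control.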

Read-out in test [6]: Epidermal growth factor receptor (EGFR), EGFR (gene 1956)
The test is described as follows: BSK_hDFCGF_EGFR: BioMAP Diversity Plus: hDFCGF Assay for Epidermal growth factor receptor (EGFR) Biomarker Activity (AID 2283057). As to conditions: primary human foreskin fibroblasts; actives raise or lower the signal. The method in brief: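 Primary human foreskin fibroblasts were exposed to compound for 24 h, after which cell-surface EGFR was quantified by ELISA. Activity was fitted bidirectionally against the DMSO negative control as baseline.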

Read-out in test [7]: Interleukin-8 (IL8), CXCL8 (gene 3576)
Description: BSK_hDFCGF_IL8: BioMAP Diversity Plus: hDFCGF Assay for Interleukin-8 (IL8) Biomarker Activity (AID 2283058). As to conditions: primary human foreskin fibroblasts; actives raise or lower the signal. The method in brief:
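Cells used are human skin primary fibroblasts. Chemical is added, cultures run 24 h, then IL-8 is quantified by ELISA, and gain or loss versus DMSO control is fitted in both directions.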

Test [8] can be described thus: BSK_hDFCGF_Proliferation: Cell Proliferation Assessment in the BioMAP Diversity Plus: hDFCGF Assay (AID 2283059).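 Note: curves fitted for both rise and fall of signal versus DMSO baseline.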 As to conditions: primary human foreskin fibroblasts. The method in brief:
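This proliferation readout used SRB total-protein staining of human foreskin fibroblasts […], normalized to DMSO with bidirectional curve fitting.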

Read-out in test [9]: Macrophage colony-stimulating factor (MCSF), CSF1 (gene 1435)
The test is described as follows: BSK_hDFCGF_MCSF: BioMAP Diversity Plus: hDFCGF Assay for Macrophage colony-stimulating factor (MCSF) Biomarker Activity (AID 2283060). The following applies: primary human foreskin fibroblasts; actives raise or lower the signal. The method in brief:
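Primary human foreskin fibroblasts dosed with chemical; 24 h later, M-CSF quantified by ELISA; curves fitted in both directions vs DMSO negative control.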

A short description of test [10]: BSK_hDFCGF_SRB: Viability Assessment in the BioMAP Diversity Plus: hDFCGF Assay (AID 2283061).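 Note: cells exposed to compound for 24 h before the read.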 The following applies: primary human foreskin fibroblasts. The method in brief:
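Readout is SRB absorbance at 560 nm, reflecting total protein in parallel cultures of human foreskin fibroblasts harvested 24 h after chemical dosing. Activity was fitted bidirectionally relative to DMSO.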

Here are results for 21 compounds from PubChem BioAssay (EPA / NIEHS).

SMILES strings stand for the structures. Calls of active or inactive are those of the source. Rule for the calls: active = hit-call score of the fitted dose curve at least 0.9, where 1 is the maximum; inactive = score below 0.9.

Consider `C=CCCCCCCCCC(=O)O`, for which the result in [1], in test [2], in [3], in [4], in [5] and in [6] was inactive. Also, the result in [7], in [8], in [9] and in test [10] was inactive.
Consider `C[C@](N)(Cc1ccc(O)c(O)c1)C(=O)O`, for which the outcome in test [1], in test [3], in [4], in [5], in test [6] and in [7] was inactive. Besides, the result in test [10] was inactive. Besides, the AC50 was 23.2 µM (active) in test [2], 12.5 µM (active) in [8] and 26.6 µM (active) in test [9].
As for `Cc1ccc(S(=O)(=O)O)cc1C`, the outcome in [1], in test [2], in [3], in test [4], in test [5] and in [6] was inactive. Also, the result in [7], in [8], in test [9] and in [10] was inactive.
For the compound `CNS(=O)(=O)c1cc(C(=O)N2CCC(CCN3C4CCC3CC(n3c(C)nc5ccccc53)C4)(c3cccc(F)c3)CC2)c(Cl)cc1F` (stereo not given), the result in test [1], in test [2], in [3], in test [6], in [7] and in test [9] was inactive. The AC50 in test [4] is 6.7 µM (active); in test [5], 20 µM (active); in test [8], 11.5 µM (active); in [10], 24.8 µM (active).
Consider `C1N2CN3CN1CN(C2)C3`, for which the outcome in test [1], in test [2], in test [3], in [4], in test [5] and in test [6] was inactive. The outcome in [7], in test [8], in test [9] and in test [10] was inactive.
For `CCOc1cccc(-n2cc(C(=O)N3CCN(c4cc(C(=O)O)c5ccccc5c4)CC3)nc2-c2ccc(C)cc2)c1`, in test [1], the outcome was inactive. Further, the half-maximal activity concentration (AC50) in test [2] was 10.4 µM (active); in [3], 31.1 µM (active); in test [4], 19.2 µM (active); in test [5] it was 4.99 µM (active); in test [6], 5.21 µM (active); in [7] it was 14.2 µM (active). Besides, the concentration at half-maximal activity (AC50) is 10.2 µM (active) in test [8], 7.68 µM (active) in test [9] and 6.49 µM (active) in test [10].
Turning to `CC(C)CCO`, the result in [1], in [2], in test [3], in [4], in test [5] and in [6] was inactive. Also, the outcome in test [7], in test [9] and in test [10] was inactive. In test [8], the AC50 was 17.2 µM (active).
Regarding `CCC(C)(C)C(=O)O[C@H]1C[C@@H](C)C=C2C=C[C@H](C)[C@H](CC[C@@H]3C[C@@H](O)CC(=O)O3)[C@H]21`, the AC50 in [1] was 3.97 µM (active); in [2], 31.4 µM (active); in test [3], 29.2 µM (active); in test [4], 29.8 µM (active); in [5], 33.3 µM (active); in [7], 29.5 µM (active). Also, the values for the AC50 in test [8], in test [9] and in test [10] were 13.9 µM (active), 26.3 µM (active) and 25.8 µM (active), respectively. In addition, in test [6], the outcome was inactive.
As for `Fc1ccccc1[C@@H](F)COC1CCC(Nc2ncnc3[nH]ncc23)CC1` (stereo not given in full), the result in test [1], in test [2], in [5], in test [6], in test [7] and in [9] was inactive. In addition, in test [10], the outcome was inactive. Also, the AC50 in [3] is 9.15 µM (active); in [4], 7.56 µM (active); in test [8], 10.3 µM (active).
As to `CCCN(C1CCN(C(=O)C2CCNCC2)CC1)[C@@H]1CCc2ccc(OC)cc2C1`, the outcome in test [1], in test [2], in test [3], in test [4], in [5] and in test [6] was inactive. For the same compound, the outcome in test [7], in test [8], in test [9] and in test [10] was inactive.
Turning to `CCOC(=O)c1ccc(C2CCC(NC[C@H](O)COc3ccc(O)c(NS(C)(=O)=O)c3)CC2)cc1` (stereo not given in full), the outcome in [1] and in test [3] was inactive. For the same compound, the AC50 in test [2] is 21.8 µM (active); in [4] it was 18.7 µM (active); in test [5], 13.4 µM (active); in test [6] it was 6.27 µM (active); in test [7], 27.2 µM (active); in [8] it was 1.75 µM (active). In addition, the AC50 in [9] was 10.2 µM (active); in test [10], 5.64 µM (active).
Consider `CCOCCO`, for which the result in test [1], in [2], in [3], in test [4], in test [5] and in [6] was inactive. Also, the outcome in test [7], in test [8], in test [9] and in [10] was inactive.
Take `CC1=CC(=O)CC(C)(C)C1`: the result in test [1], in test [2], in [3], in test [4], in test [5] and in test [6] was inactive. The result in test [7], in test [8], in [9] and in [10] was inactive.
For `Clc1nc(Cl)c(Cl)c(Cl)c1Cl`, the result in test [1], in test [2], in test [3], in [4], in test [5] and in test [6] was inactive. The result in test [7], in test [8], in [9] and in test [10] was inactive.
As for `COCCOCCOCCOC`, the outcome in test [1], in [2], in [3], in test [4], in test [5] and in test [6] was inactive. Also, the outcome in [7], in [8], in [9] and in [10] was inactive.
As for `CNCc1ccc(NC(=O)c2c[nH]c3c2C(=O)CCC3)cc1`, the result in test [1], in test [2], in [3], in test [4], in [5] and in test [6] was inactive. For the same compound, the outcome in test [7], in test [8], in test [9] and in test [10] was inactive.
On to `CC(C)=CCC/C(C)=C\CO`, for which the outcome in test [1], in test [2], in test [3], in test [4], in test [5] and in [6] was inactive. For the same compound, the outcome in test [7], in test [9] and in test [10] was inactive. Moreover, the AC50 in [8] was 0.171 µM (active).
`CC(C)=CCCC(C)=CC=O`: the outcome in test [1], in [2], in test [3], in test [4], in [5] and in [6] was inactive. For the same compound, the outcome in test [7], in test [9] and in test [10] was inactive. The AC50 in test [8] was 28.1 µM (active).
`C1=CCCC=CCCC=CCC1`: the outcome in test [1], in test [2], in [3], in test [4], in [5] and in [6] was inactive. For the same compound, the result in test [7], in test [8], in [9] and in test [10] was inactive.
In the case of `O=c1[nH]c2ccc(S(=O)CCN3CCC(Cc4ccc(F)cc4)CC3)cc2o1` (stereo not given), the result in [1], in test [2], in test [3], in [4], in [6] and in [7] was inactive. In addition, the result in test [9] and in test [10] was inactive. The AC50 in test [5] is 13.9 µM (active); in [8], 4.49 µM (active).
As to `O=c1n(CC2CO2)c(=O)n(CC2CO2)c(=O)n1CC1CO1` (stereo not given), the result in test [1], in [2], in test [3], in test [7] and in [10] was inactive. The AC50 in test [4] was 18.6 µM (active); in test [5], 6.71 µM (active); in test [6], 30.7 µM (active); in test [8] it was 4.36 µM (active); in test [9] it was 20 µM (active).
